# Measured values taken from PubChem BioAssay (EPA / NIEHS).
# Records with an inconclusive call do not appear. Activity calls are given as the source filed them. How the source made its calls, unless noted: active means hit-call score of the fitted dose curve at least 0.9, where 1 is the maximum; inconclusive means response in the unintended direction; inactive means score below 0.9.
# Key:
# [1] = biological target: human RAR-related Orphan Receptor beta (RORb), RORB (gene 6096) (UniProt Q92753); assay: ATG_RORb_TRANS: Attagene TRANS-FACTORIAL HepG2 Assay for human RAR-related Orphan Receptor beta (RORb) (AID 2283010)
# How it was run: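 Multiplexed transcription-factor reporter assay: HepG2 cells transiently carrying NR-Gal4/GAL4-UAS constructs, 24 h treatment, mRNA quantified by RT-PCR plus capillary electrophoresis fluorescence; activity scored as induction over DMSO.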
# [2] = read-out: Transforming growth factor beta 1 (TGFb1), TGFB1 (gene 7040); assay: BSK_BE3C_TGFb1: BioMAP Diversity Plus: BE3C Assay for Transforming growth factor beta 1 (TGFb1) Biomarker Activity (AID 2283036; active means hit-call score of the fitted dose curve at least 0.9, where 1 is the maximum; inactive means score below 0.9;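 further: TGF-b1 protein level measured by ELISA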); conditions: primary human bronchial epithelial cells; actives raise or lower the signal
# How it was run: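 TGF-b1 measured via ELISA, 24 h after chemical dosing of human bronchial epithelial cells (BE3C). Overt cytotoxicity assessed in parallel by SRB (0.1%, TCA-fixed, 560 nm); analysis bidirectional relative to DMSO.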
# [3] = read-out: Transforming growth factor beta 1 (TGFb1), TGFB1 (gene 7040); assay: BSK_KF3CT_TGFb1: BioMAP Diversity Plus: KF3CT Assay for Transforming growth factor beta 1 (TGFb1) Biomarker Activity (AID 2283072; active means hit-call score of the fitted dose curve at least 0.9, where 1 is the maximum; inactive means score below 0.9); conditions: primary human keratinocytes with fibroblasts; actives raise or lower the signal
# How it was run: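 TGF-b1 ELISA on a 24 h dosed co-culture of human keratinocytes and foreskin fibroblasts; cytotoxicity tracked in parallel cultures by SRB staining.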
# [4] = biological target: rat Peripheral-type Benzodiazepine Receptor (PBR), Tspo (gene 24230) (UniProt P16257); assay: NVS_MP_rPBR: NovaScreen (NVS) Membrane Protein Assay for rat Peripheral-type Benzodiazepine Receptor (PBR) (AID 2283335)
# How it was run: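 Single-concentration duplicate screening at 25 uM preceded concentration-series retesting of actives. Binding of a specific radioligand to rat kidney membrane PBR was read by filtration radiodetection after 1 h, with plate-wise positive and negative controls.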
# [5] = biological target: Peroxisome proliferator-activated receptor gamma (Homo sapiens) (UniProt P37231); assay: NVS_NR_hPPARg: NovaScreen (NVS) Nuclear Receptor Binding Assay for human Peroxisome Proliferator-activated Receptor gamma (PPARg) (AID 2283370)
# How it was run: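 Fluorescence polarization readout of ligand binding to extracted human PPARg, measured at 2 h. Duplicate single-point screen at 25 uM, then concentration-series retesting; activity defined as signal loss versus DMSO.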
# [6] = ATG_ERE_CIS: Attagene CIS-FACTORIAL HepG2 Assay for Estrogen Response Element (ERE) (AID 2282940; active means hit-call score of the fitted dose curve at least 0.9, where 1 is the maximum; inactive means score below 0.9); conditions: HepG2 ERE cis-reporter, Attagene RNA transcript; actives raise or lower the signal
# How it was run: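 Transient MRTU transfection of human HepG2; cis-element promoters; 24 h dosing; total RNA → RT (oligo dT) → PCR → 6-FAM primer extension → HpaI digest → CE fluorescence. Bidirectional fit, DMSO baseline.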
# [7] = biological target: Estrogen receptor (Homo sapiens) (UniProt P03372); assay: ATG_ERa_TRANS: Attagene TRANS-FACTORIAL HepG2 Assay for human Estrogen Receptor alpha (ERa) (AID 2282970); conditions: HepG2 Attagene TRANS ERa GAL4 reporter, mRNA
# How it was run: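 Reporter transcripts were measured 24 h after dosing by RT-PCR with fluorescent primer extension and capillary electrophoresis. The system is transiently transfected HepG2 expressing exogenous NR-Gal4 chimeras driving GAL4-UAS reporters; DMSO is the baseline.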
# [8] = biological target: human Norepinephrine Transporter (NET), SLC6A2 (gene 6530) (UniProt P23975); assay: NVS_TR_hNET: NovaScreen (NVS) Transporter Assay for human Norepinephrine Transporter (NET) (AID 2283377);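 further: cell-free membrane protein extracted from CHO cells expressing human NET; displacement of radioligand from human NET seen as loss of scintillation signal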
# How it was run: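 In this cell-free binding screen, chemicals at 25 uM (duplicate) compete with a radioligand for CHO-derived human NET over 1 hour, with filter-based radiodetection.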
# [9] = biological target: human Ephrin type-A Receptor 1 (EphA1), EPHA1 (gene 2041) (UniProt P21709); assay: NVS_ENZ_hEphA1: NovaScreen (NVS) Enzymatic Assay for human Ephrin type-A Receptor 1 (EphA1) (AID 2283158);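 further: activity is signal loss versus DMSO meaning EphA1 kinase inhibition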
# How it was run: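 Fluorescent substrate conversion, resolved by mobility-shift separation, measured 1 hour post-dosing using recombinant enzyme; signal loss relative to DMSO baseline. Single-concentration duplicates at 25 uM preceded singleton concentration series topping at 50 uM.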
# [10] = STM_H9_NormalizedViability: Cytotoxicity Assessment at 120 hours in the Stemina devTOX quickPredict H9 human embryonic stem cell (hESC)-based Assay (AID 2283784)
# How it was run: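 Here, H9 cells received test compound with daily medium renewal. Each plate included methotrexate references (1uM, 5 nM), 0.1% DMSO and media blanks; CellTiter-Fluor RFU was normalized to DMSO.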
# [11] = system: Thyroperoxidase (TPO), gene 54314; assay: CCTE_Simmons_AUR_rTPO: CCTE's Amplex UltraRed Assay for Thyroperoxidase (TPO) Inhibition, Simmons Lab (AID 2283662);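 on AC50: potency for loss of signal meaning inhibition of peroxidase activity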
# How it was run: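 Rat thyroid microsomes (5 ug protein) were incubated with test compound (8 concentrations, 5 nM–87.5 uM final, 0.5% DMSO), 25 uM Amplex UltraRed and 300 uM H2O2 in 200 mM phosphate buffer for 30 min at 37C in the dark; fluorescence read at 544/590 nm.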
# [12] = CCTE_Simmons_CellTiterGLO_HEK293T: Viability Assessment in CCTE's Assays for Thyroperoxidase (TPO) Inhibition, Simmons Lab (AID 2283665);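 on AC50: cells exposed to compound for 24 h before readout; actives reduce ATP signal below DMSO vehicle meaning cytotoxicity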
# How it was run: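 ATP depletion measured in HEK293T cells after 24 h dosing (8 concentrations, 5 nM–87.5 uM final; DMSO 0.5%) using CellTiter-Glo luminescence; curves fit for loss of signal against DMSO baseline.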
# [13] = biological target: Luciferin 4-monooxygenase (Photinus pyralis) (UniProt P08659); assay: CCTE_Simmons_QuantiLum_inhib_2: CCTE's Firefly Luciferase Inhibition Assay, Simmons Lab (AID 2283767);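 on AC50: potency for inhibitors that lower luciferase luminescence relative to DMSO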
# How it was run: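 Eight-point titrations of each chemical, 5 nM–87.5 uM final in 0.5% DMSO, were run in three biological replicates against recombinant luciferase for 30 min at 37C. Bioluminescence signal loss, read on reagent injection, gave the inhibition endpoint.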
# [14] = biological target: Steroid hormone receptor ERR1 (Homo sapiens) (UniProt P11474); assay: ATG_ERRa_TRANS: Attagene TRANS-FACTORIAL HepG2 Assay for human Estrogen-Related Receptor alpha (ERRa) (AID 2282971); conditions: HepG2 Attagene TRANS reporter, ERRa transactivation
# How it was run: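 Reporter transcripts from ERRa-Gal4 chimera activity measured in transiently transfected human HepG2 cells 24 hours after dosing, using RT-PCR with 6-FAM primer extension, HpaI digestion and capillary electrophoresis; DMSO is baseline.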
# [15] = biological target: Retinoic acid receptor RXR-alpha (Homo sapiens) (UniProt P19793); assay: ATG_RXRa_TRANS: Attagene TRANS-FACTORIAL HepG2 Assay for human Retinoid X Receptor alpha (RXRa) (AID 2283012)
# How it was run: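 Chimeric NR-GAL4 trans-activation in HepG2, 24 h treatment; reporter transcripts quantified by fluorescence on capillary electrophoresis, analysed for upward change from DMSO.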
# PGR (gene 5241) = PGR (gene 5241) (UniProt P06401); assay: TOX21_PR_BLA_Followup_Antagonist_ratio: Tox21 HEK293 Progesterone Receptor (PR) Antagonism Beta-lactamase Follow-Up Assay, Ratio (AID 2283934);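 further: PR-UAS-bla HEK293T cells stimulated with 1 nM R5020 agonist for 16 hr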
# How it was run: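 Measured in PR-UAS-bla HEK293T cells co-treated with compound and 1 nM promegestone for 16 hr; beta-lactamase ratio read after 2 h FRET substrate loading, with parallel CellTiter-Glo cytotoxicity.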
# [16] = TOX21_PR_BLA_Followup_Agonist_viability: Viability Assessment in the Tox21 HEK293 Progesterone Receptor (PR) Agonism Beta-lactamase Follow-Up Assay (AID 2283935);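 further: signal loss means lower viability so actives are cytotoxic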
# How it was run: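 Viability is read as CellTiter-Glo luminescence, where loss of signal indicates cytotoxicity. The cells are PR-UAS-bla HEK293T given compounds for 16 hr at 37C and 5% CO2, in the same wells used for the bla readout.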
# [17] = TOX21_PR_BLA_Followup_Antagonist_viability: Viability Assessment in the Tox21 HEK293 Progesterone Receptor (PR) Antagonism Beta-lactamase Follow-Up Assay (AID 2283936);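 further: cells exposed to compound with R5020 agonist for 16 h; hits lower the luminescence signal meaning cytotoxicity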
# How it was run: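 PR-UAS-bla HEK293T cells in medium with 2% charcoal-stripped FBS were treated with compounds plus R5020 for 16 hr at 37C. After the beta-lactamase read, CellTiter-Glo was added to the same wells and luminescence read after 30 min at room temperature.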
# THRB (gene 7068) [18] = biological target: THRB (gene 7068) (UniProt P10828); assay: TOX21_TRB_BLA_Antagonist_Followup_ratio: Tox21 Thyroid Hormone Receptor beta Antagonism Beta-lactamase (BLA) Follow-Up Assay, Ratio (AID 2283958)
# How it was run: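 Using charcoal-stripped 2% FBS medium, human TRβ-LBD/GAL4 reporter HEK293T cells received test compounds for 18 h. The endpoint is the cleaved-to-uncleaved substrate ratio (460/530 nm).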
# THRB (gene 7068) [19] = biological target: THRB (gene 7068) (UniProt P10828); assay: TOX21_TRB_COA_Antagonist_Followup_ratio: Tox21 Thyroid Hormone Receptor beta Antagonism through Coactivator Recruitment Follow-Up Assay, Ratio (AID 2283967)
# How it was run: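 Coactivator (SRC-2) recruitment to purified GST-TRβ ligand-binding domain is monitored by terbium-to-fluorescein energy transfer, emission ratio 520:495 nm. DMSO wells define 0% and T3 wells 100% activity.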
# Sequence of THRB (gene 7068) (P10828 whole entry, looked up, the tested form may be a part): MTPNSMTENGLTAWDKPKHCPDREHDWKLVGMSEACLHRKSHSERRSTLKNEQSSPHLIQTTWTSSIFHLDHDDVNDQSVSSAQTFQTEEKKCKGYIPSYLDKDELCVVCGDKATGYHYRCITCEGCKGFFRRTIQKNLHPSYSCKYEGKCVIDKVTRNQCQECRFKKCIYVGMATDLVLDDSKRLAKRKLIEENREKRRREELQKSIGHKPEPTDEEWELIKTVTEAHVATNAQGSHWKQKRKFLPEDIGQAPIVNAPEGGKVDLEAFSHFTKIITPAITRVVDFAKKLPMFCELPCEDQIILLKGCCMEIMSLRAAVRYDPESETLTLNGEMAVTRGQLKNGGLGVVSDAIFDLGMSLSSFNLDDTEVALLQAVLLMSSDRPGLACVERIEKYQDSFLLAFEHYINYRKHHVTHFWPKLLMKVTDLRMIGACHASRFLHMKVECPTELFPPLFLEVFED
# Sequence of human Ephrin type-A Receptor 1 (EphA1), EPHA1 (gene 2041) (P21709 whole entry, looked up): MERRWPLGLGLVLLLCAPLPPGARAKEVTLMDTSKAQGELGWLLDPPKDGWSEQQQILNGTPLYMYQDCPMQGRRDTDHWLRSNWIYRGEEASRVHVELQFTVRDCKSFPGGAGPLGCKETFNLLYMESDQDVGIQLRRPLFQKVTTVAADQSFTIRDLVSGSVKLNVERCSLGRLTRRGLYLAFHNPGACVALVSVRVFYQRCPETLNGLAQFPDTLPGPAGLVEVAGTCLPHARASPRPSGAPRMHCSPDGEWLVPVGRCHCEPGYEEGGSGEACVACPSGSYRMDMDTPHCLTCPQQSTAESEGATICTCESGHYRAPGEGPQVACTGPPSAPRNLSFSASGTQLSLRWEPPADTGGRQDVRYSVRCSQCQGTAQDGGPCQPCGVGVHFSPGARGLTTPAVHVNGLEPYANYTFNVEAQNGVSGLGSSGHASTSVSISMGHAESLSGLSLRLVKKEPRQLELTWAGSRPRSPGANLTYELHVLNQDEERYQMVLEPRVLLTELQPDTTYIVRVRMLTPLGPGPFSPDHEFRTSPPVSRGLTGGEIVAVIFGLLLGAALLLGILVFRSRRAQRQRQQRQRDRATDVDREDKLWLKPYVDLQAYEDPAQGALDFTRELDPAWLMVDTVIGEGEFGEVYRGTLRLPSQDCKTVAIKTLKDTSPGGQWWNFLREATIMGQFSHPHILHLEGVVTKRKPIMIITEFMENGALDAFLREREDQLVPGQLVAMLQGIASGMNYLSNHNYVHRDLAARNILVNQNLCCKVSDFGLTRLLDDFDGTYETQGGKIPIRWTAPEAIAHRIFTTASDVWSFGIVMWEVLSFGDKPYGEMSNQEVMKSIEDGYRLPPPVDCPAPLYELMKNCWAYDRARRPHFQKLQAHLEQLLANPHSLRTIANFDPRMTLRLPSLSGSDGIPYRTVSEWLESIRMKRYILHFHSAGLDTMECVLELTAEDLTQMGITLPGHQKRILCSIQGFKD
# Sequence of PGR (gene 5241) (P06401 whole entry, looked up): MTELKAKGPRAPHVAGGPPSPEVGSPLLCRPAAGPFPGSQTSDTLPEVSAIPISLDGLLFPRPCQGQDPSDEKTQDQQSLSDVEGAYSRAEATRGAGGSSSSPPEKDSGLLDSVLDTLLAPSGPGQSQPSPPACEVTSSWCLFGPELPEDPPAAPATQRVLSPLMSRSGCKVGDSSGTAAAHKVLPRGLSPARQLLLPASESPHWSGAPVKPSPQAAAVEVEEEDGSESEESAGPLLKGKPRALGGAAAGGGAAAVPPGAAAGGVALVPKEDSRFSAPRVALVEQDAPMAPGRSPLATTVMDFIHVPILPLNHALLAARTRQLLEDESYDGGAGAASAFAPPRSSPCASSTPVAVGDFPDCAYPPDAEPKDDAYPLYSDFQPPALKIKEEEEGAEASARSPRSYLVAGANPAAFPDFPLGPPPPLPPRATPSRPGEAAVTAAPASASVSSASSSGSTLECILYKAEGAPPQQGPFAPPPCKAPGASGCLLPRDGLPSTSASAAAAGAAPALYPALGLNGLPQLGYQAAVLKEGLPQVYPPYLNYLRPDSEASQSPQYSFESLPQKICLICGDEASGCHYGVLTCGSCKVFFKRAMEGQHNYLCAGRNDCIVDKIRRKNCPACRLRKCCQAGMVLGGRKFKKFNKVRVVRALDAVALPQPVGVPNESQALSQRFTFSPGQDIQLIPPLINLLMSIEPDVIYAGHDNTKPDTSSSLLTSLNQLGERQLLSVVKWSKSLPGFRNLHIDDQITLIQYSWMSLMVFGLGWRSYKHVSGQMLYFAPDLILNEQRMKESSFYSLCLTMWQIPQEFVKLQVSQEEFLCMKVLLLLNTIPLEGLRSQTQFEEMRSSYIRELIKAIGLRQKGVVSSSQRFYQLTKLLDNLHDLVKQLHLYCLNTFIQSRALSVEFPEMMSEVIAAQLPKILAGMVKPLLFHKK
# Sequence of rat Peripheral-type Benzodiazepine Receptor (PBR), Tspo (gene 24230) (P16257 whole entry, looked up): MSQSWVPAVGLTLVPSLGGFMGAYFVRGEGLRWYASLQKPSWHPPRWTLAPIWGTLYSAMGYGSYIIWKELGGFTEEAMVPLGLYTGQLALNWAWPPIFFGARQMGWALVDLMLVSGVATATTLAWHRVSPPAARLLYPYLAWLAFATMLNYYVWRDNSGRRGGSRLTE
# Sequence of Retinoic acid receptor RXR-alpha (Homo sapiens) (P19793 whole entry, looked up, the tested form may be a part): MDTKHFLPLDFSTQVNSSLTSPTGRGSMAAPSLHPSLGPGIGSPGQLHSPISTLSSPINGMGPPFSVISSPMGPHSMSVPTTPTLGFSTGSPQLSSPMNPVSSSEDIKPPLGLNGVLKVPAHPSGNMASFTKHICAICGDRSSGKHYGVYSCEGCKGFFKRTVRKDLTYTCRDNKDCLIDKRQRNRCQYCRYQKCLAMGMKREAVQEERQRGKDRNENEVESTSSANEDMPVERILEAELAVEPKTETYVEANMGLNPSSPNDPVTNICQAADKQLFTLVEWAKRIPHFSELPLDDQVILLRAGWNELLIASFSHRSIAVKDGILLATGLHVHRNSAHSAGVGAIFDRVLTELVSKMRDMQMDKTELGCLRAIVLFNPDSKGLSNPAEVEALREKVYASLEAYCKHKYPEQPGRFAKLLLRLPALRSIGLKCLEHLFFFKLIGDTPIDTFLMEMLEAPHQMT
# Sequence of Luciferin 4-monooxygenase (Photinus pyralis) (P08659 whole entry, looked up): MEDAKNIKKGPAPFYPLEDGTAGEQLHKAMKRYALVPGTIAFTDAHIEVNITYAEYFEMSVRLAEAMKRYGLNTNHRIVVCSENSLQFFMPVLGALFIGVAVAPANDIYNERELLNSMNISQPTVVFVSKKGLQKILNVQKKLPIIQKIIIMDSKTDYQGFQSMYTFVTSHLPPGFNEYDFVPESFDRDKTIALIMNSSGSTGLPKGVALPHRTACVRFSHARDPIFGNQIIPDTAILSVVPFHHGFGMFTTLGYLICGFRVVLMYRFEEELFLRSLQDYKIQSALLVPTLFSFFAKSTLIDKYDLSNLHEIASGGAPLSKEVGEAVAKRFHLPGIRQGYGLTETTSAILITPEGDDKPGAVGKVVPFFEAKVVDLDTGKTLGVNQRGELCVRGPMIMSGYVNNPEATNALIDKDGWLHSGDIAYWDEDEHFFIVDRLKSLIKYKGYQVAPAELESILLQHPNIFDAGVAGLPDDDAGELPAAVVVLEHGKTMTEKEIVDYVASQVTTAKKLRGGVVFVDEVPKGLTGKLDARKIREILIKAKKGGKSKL
# Sequence of Steroid hormone receptor ERR1 (Homo sapiens) (P11474 whole entry, looked up, the tested form may be a part): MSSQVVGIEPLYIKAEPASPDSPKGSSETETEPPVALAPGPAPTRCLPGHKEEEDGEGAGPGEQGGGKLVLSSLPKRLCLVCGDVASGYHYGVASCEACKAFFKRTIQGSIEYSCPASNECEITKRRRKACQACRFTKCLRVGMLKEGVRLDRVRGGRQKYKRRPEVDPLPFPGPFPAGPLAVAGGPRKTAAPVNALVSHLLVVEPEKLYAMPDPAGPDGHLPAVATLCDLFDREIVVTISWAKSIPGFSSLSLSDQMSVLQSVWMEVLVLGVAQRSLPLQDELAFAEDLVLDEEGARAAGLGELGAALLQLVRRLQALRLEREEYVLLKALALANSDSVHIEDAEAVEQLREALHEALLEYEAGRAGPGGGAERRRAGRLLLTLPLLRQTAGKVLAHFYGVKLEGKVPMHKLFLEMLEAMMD
# Sequence of human Norepinephrine Transporter (NET), SLC6A2 (gene 6530) (P23975 whole entry, looked up): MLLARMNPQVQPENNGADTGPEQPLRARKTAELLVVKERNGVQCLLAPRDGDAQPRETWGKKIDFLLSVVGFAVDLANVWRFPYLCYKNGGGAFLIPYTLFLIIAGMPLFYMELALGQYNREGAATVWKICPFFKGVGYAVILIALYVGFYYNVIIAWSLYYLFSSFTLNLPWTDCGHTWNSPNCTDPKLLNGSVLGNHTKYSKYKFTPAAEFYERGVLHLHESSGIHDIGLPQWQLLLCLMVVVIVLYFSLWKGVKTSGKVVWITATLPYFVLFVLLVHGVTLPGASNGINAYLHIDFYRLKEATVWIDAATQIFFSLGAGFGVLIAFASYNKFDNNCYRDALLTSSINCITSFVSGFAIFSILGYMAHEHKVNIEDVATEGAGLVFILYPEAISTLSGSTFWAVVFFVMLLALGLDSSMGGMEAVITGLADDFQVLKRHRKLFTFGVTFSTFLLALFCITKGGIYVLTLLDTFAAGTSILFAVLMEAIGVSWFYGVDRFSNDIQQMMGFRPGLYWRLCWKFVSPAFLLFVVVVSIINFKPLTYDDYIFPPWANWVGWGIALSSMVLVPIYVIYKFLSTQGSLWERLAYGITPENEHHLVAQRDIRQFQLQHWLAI
structure (smiles),measurement,setting,value
CC[N+](CC)(CC(=O)Nc1c(C)cccc1C)Cc1ccccc1,outcome,[1],inactive
same,outcome,[2],inactive
same,outcome,[3],inactive
same,outcome,[4],inactive
same,outcome,[5],inactive
COc1ccc2ccccc2c1,outcome,[6],inactive
same,outcome,[7],inactive
same,AC50,[8],25 µM (active)
C[N+](C)(C)CC(=O)[O-],outcome,[9],inactive
CCCCCC[C@@H](O)C/C=C\CCCCCCCC(=O)O,AC50,[5],15.1 µM (active)
same,outcome,[10],inactive
CCCCCCCCCC/C=C/C1CC(=O)OC1=O (stereo not given),outcome,[2],inactive
same,outcome,[3],inactive
Oc1cccc2ccccc12,outcome,[2],inactive
same,outcome,[3],inactive
same,AC50,[8],21 µM (active)
same,AC50,[11],1.62 µM (active)
same,outcome,[12],inactive
same,AC50,[13],29.9 µM (active)
same,outcome,[10],inactive
O=S(=O)(O)c1cccc2ccccc12,outcome,[14],inactive
CCCCC(CC)COC(=O)C=Cc1ccc(OC)cc1 (stereo not given),outcome,[11],inactive
same,outcome,[12],inactive
same,outcome,[13],inactive
CC(=[OH+])/C=C(/C)[O-].CC(=[OH+])/C=C(/C)[O-].CC(=[OH+])/C=C(/C)[O-].[Al],AC50,[4],7.03 µM (active)
COc1ccccc1OCC(O)CO (stereo not given),outcome,[9],inactive
COc1ccc(C(=O)c2ccccc2O)c(O)c1,outcome,[11],inactive
same,AC50,[12],81.7 µM (active)
same,outcome,[13],inactive
Oc1ccc(Oc2ccccc2)cc1,AC50,[6],1.54 µM (active)
same,AC50,[7],1.44 µM (active)
same,outcome,[15],inactive
CCO[Si](OCC)(OCC)c1ccccc1,outcome,[14],inactive
same,outcome,[9],inactive
O=C(O)Cc1c[nH]c2ccccc12,outcome,[14],inactive
same,outcome,[15],inactive
CC[N+](CC)(CC(=O)Nc1c(C)cccc1C)Cc1ccccc1 (tested in a mixture with another compound),outcome,[1],inactive
same,AC50,[4],3.68 µM (active)
same,outcome,[10],inactive
C=C(C)C(=O)OCC1CCCO1 (stereo not given),outcome,[15],inactive
Oc1ccc2c(c1)Cc1ccccc1-2,AC50,PGR (gene 5241),29.4 µM (active)
same,outcome,[16],inactive
same,outcome,[17],inactive
O=[Se](O)O,AC50,THRB (gene 7068) [18],1.64 µM (active)
same,AC50,THRB (gene 7068) [19],31.7 µM (active)
Cc1oc(C)c(C(=O)Nc2ccccc2)c1C,outcome,THRB (gene 7068) [18],inactive
CC(O)(c1ccc(Cl)cc1)c1ccc(Cl)cc1,AC50,PGR (gene 5241),46.1 µM (active)
same,outcome,[16],inactive
same,outcome,[17],inactive
O=C(CCCCCCC(=O)Nc1ccccc1)NO,outcome,THRB (gene 7068) [18],inactive
same,outcome,THRB (gene 7068) [19],inactive
CO[C@H]1C[C@@H]2CC[C@@H](C)[C@@](O)(O2)C(=O)C(=O)N2CCCC[C@H]2C(=O)O[C@H]([C@H](C)C[C@@H]2CC[C@@H](O)[C@H](OC)C2)CC(=O)[C@H](C)/C=C(\C)[C@@H](O)[C@@H](OC)C(=O)[C@H](C)C[C@H](C)\C=C/C=C/C=C/1C,outcome,THRB (gene 7068) [19],inactive
CC(COc1ccccc1)N(CCCl)Cc1ccccc1 (stereo not given),AC50,PGR (gene 5241),31.6 µM (active)
same,outcome,[16],inactive
same,outcome,[17],inactive
